# In PubChem BioAssay (NCI):
# About 83,000 compounds went through this panel and 20% of them were active in at least one assay; those are over-represented in the sample as a whole.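 Method: cells in 96-well plates; compound added at one concentration; 48 h incubation; percent growth measured; values under 10 scored active.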 Values without a mark were called inactive. Activity calls are given as the source filed them.
# Tested on: HL-60(TB) leukemia
# Test: NCI-60 one-dose screen, 48 h (100 = growth as untreated, 0 = no growth, -100 = all killed)
# Settings: 10 µM unless noted
row,SMILES,growth
1,CCCCC(CCc1ccc([N+](=O)[O-])cc1)(C(C)=O)C(=O)OCC (configuration not stated),93%
2,O=C1c2ccccc2-c2c1c1ccncc1c(=O)n2CCCn1ccnc1,35.7%
3,CCn1cc(-c2[nH]c(=S)ncc2-c2ccc(Cl)cc2)c(-c2ccc(Br)cc2)n1,117%
4,COc1ccc2c(c1)nnc1c3cccnc3[nH]c21,-31.4% (active)
5,CCOC(=O)c1cc(C(=O)c2ccc(Cl)cc2)n2ccc(-c3cc[n+](CC(=O)c4ccc(OC)cc4)cc3)cc12,24.9%
6,O=C(Nc1ccc(N2CCNCC2)cn1)c1[nH]ncc1Nc1ncnc2sc3c(c12)CCC3,74%
7,COc1ccc(-c2ccc(-c3ccc(C(=N)N)cn3)o2)cc1Cl,-59.5% (active)
8,CCN(CCNc1ccc(C)c2sc3cc(Cl)ccc3c(=O)c12)CC(C)O (configuration not stated),9.78% (active)
9,CCCCCCCCCCCCOc1ccccc1C=O,89.9%
10,Nc1cccc(Cl)c1N,79%
11,COc1cc(C(=O)C(=O)c2cc(OC)c(O)c(OC)c2)cc(OC)c1O,99.7%
12,CS(=O)(=O)Nc1cncc(-c2ccc3ncnc(Nc4ccc(F)c(Cl)c4)c3c2)c1,6.11% (active)
13,C[C@H]1[C@H](C)CC[C@]2(C(=O)O)CC[C@]3(C)C(=CC[C@@H]4[C@@]5(C)C[C@@H](Cc6cn([C@@H]7O[C@H](CO)[C@@H](O)[C@H](O)[C@H]7O)nn6)[C@H](O)C(C)(C)[C@@H]5CC[C@]43C)[C@H]12,91%
14,Nc1c(C(=O)Nc2cccc3c2OCCO3)sc2nc3c(cc12)C(=O)CCC3,12.4%
15,CCOC(=O)C1=CSC2=NC3=C(CCC/C3=C\c3cc(OC)c(OC)c(OC)c3)C(c3cc(OC)c(OC)c(OC)c3)N12 (configuration not stated),51.5%
16,Cn1cc(-c2csc(-c3cn(CCNC(=O)OC(C)(C)C)c4ccc(F)cc34)n2)c2cccnc21,42.7%
17,O=C1CCNC1,103%
18,CCOC(=O)C/C(=C\c1ccccc1)C(C)=O,98.5%
19,CCc1ccc(Oc2c(-c3ccc(OCc4ccc(Cl)cc4)cc3O)nn(C)c2C(F)(F)F)cc1,-36.9% (active)

row,SMILES,growth
1,C=C1C(=O)O[C@H]2[C@H]1CC/C(CNC(=O)/C1=C/CC[C@@]3(C)O[C@H]3[C@H]3OC(=O)C(=C)[C@@H]3CC1)=C\CC[C@@]1(C)O[C@@H]21,57.4%
2,COc1ccc(-n2nc(C)c3c(Oc4ccc(NC(=O)Nc5c(Cl)cccc5Cl)cc4)ncnc32)cc1,100%
3,CCC(c1ccc(O)cc1)C(CC)c1ccc(O)c(F)c1 (configuration not stated),56.1%
4,CCCCCCCCOC(=O)c1c(C)[nH]c(/C=C2\N=C(c3ccc[nH]3)C=C2OC)c1C,4.96% (active)
5,CCOC(=O)c1nnn(-c2ccccc2)c1C1=CN(C)CCC1,84.4%
6,Fc1ccc(Cn2cc(CSc3nc4ccccc4o3)nn2)cc1,104%
7,CC(C)CCSC1=CC(=O)c2ccccc2C1=O,13.3%
8,FC(F)(F)c1ccc(-c2cnc(Cl)nc2NCc2cc(C(F)(F)F)cc(C(F)(F)F)c2)cc1,5.98% (active)
9,CN1C(=O)C(=Cc2coc3ccc(Br)cc3c2=O)C(=O)N(C)C1=O,111%
10,CC(C)(C)CC(C)(C)c1ccc(OCCOCC[N+](C)(C)Cc2ccccc2)cc1,-63.5% (active)
11,C=C/C(C)=C/C[C@]1(C)[C@H](C)[C@@H](OC(=O)CCC)[C@H](O)[C@@]23C(=C[C@H](OC)C[C@@H]12)[C@@H](OC(=O)CCC)O[C@H]3OC(C)=O,-43.9% (active)
12,COc1ccc2c(c1)c(-c1nc(-c3c[nH]c4ccncc34)cs1)cn2C,-61.5% (active)
13,O=C(O)CSCSCC(=O)O,98.5%
14,CCN(C(=O)CN1CCN(c2cc3c(cc2F)c(=O)c(C(=O)O)cn3C2CC2)CC1)c1nc(-c2ccc(OC)cc2)cs1,30.1%
15,CN(C)CCCNC1=C(Cl)C(=O)c2ccccc2C1=O,45.3%
16,O=C1CC23OC(C(O)c4ccccc4N12)C1C(c2ccccc2)=NOC13 (configuration not stated),8.01% (active)
17,COc1cc(C2CC(c3ccc4c(c3)OCO4)=NN2C=O)cc(OC)c1OC (configuration not stated),0.568% (active)
18,CCOC(=O)c1c2c(n3ccc(NC(=O)CCN(CC)CC)cc13)C(=O)c1ncccc1C2=O,-48.5% (active)
